From PubChem
T cruzi growth-1 = inhibitors of T. cruzi proliferation; T. cruzi beta-gal in NIH3T3, GalScreen luminescence, 90 h; AID 624255; inhibition, % at 8.34 µM; hit rate 5.9% among 77,000;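 active = mean inhibition above about 93%, with at least 55% of replicates each passing it, limit read from the data, passing the limit was not always enough; inconclusive = only one of those two conditions holds; inactive = neither condition holds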
Pf Dd2 growth = blocks growth of Plasmodium falciparum Dd2 parasites | P. falciparum Dd2 growth, SYBR Green, 72 h; stronger effect = lower value | activity change, % at 10 µM | hit rate 2.3% among 94,000 | AID 1159554; in the data active = activity change below about -80%; inconclusive = no clear call, values can overlap the other calls
C diff growth = blocks growth of Clostridium difficile; growth activity, negative = inhibition, % at 16 µg/mL (by protocol); Clostridium difficile clinical isolate growth, OD600, 24 h; stronger effect = lower value; hit rate 0.25% among 86,000;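 active = mean growth activity at or below -80% and every replicate also at or below -80%; inconclusive = mean at or below -80% but some replicate above -80%; inactive = mean growth activity above -80%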;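 note: 0% = DMSO wells and -100% = levofloxacin 16 µg/mL wells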
T cruzi growth-2 = Trypanosoma cruzi proliferation inhibition; hit rate 72% among 5,600; AID 651739; T. cruzi beta-gal in NIH3T3, GalScreen luminescence, 90 h; shares compounds with T cruzi growth-1; inhibition, % at 8.35 µM;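 active = mean replicate inhibition above about 95% and at least 55% of replicates individually reaching it, limit read from the data; inconclusive = only one of the two criteria is met; inactive = neither criterion is met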
T cruzi growth-3 = blocks T. cruzi growth in NIH3T3 host cells; shares compounds with T cruzi growth-1; T. cruzi beta-gal in NIH3T3, GalScreen luminescence, 90 h; inhibition, % at 2.09 µM; hit rate 21% among 5,600;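 active = mean inhibition above about 95%, with at least 55% of replicates also reaching it, limit read from the data; inconclusive = meets just one of the two conditions; inactive = meets neither condition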;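 note: plate controls were neutral control median for no effect and positive control median for full effect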
3T3 cytotox = cytotoxicity in mouse NIH/3T3 fibroblasts; shares compounds with T cruzi growth-1; NIH/3T3 viability, CellTiter-Glo ATP luminescence, 90 h; cytotoxicity (signal decrease), % at 8.35 µM; hit rate 14% among 5,600; AID 651742;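 active = mean signal decrease across replicates above about 35% based on untreated-well scatter, with enough replicates individually passing, limit read from the data; inconclusive = no rule stated though some were filed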;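 note: 0% = median of neutral control wells and 100% = median of positive control wells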
NIH3T3 tox 2 = kills mouse NIH/3T3 fibroblasts; AID 651744; NIH/3T3 viability, CellTiter-Glo ATP luminescence, 90 h; shares compounds with T cruzi growth-1; inhibition, % at 24.9 µM; hit rate 56% among 5,600;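 active = mean loss of cell viability signal at or above a set limit, and enough replicates individually reaching it; inconclusive = meets only the mean limit or only the replicate share; inactive = meets neither condition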;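 note: 0% = median of neutral control wells and 100% = median of positive control wells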
Starred values were filed as active, the others as inactive; ? = inconclusive; · = no result shown. Rows were chosen to be rich in hits. Some 6.8% of all compounds tested hit in one or more screens of this group.

SMILES | T cruzi growth-1 | Pf Dd2 growth | C diff growth | T cruzi growth-2 | T cruzi growth-3 | 3T3 cytotox | NIH3T3 tox 2
CC(=O)N(C)C[C@@H]1Oc2cc(-c3cccc(F)c3)ccc2S(=O)(=O)N([C@@H](C)CO)C[C@@H]1C | 20 | -9 | -3 | · | · | · | ·
C[C@@H](O)C#Cc1ccc2c(c1)O[C@@H](CN(C)Cc1ccc(-c3ccccc3)cc1)[C@@H](C)CN([C@@H](C)CO)S2(=O)=O | -46 | -79 | 4 | · | · | · | ·
C[C@H](CO)N1C[C@H](C)[C@H](CN(C)C(=O)CCC(F)(F)F)OCc2cn(nn2)CCCC1=O | -4 | 10 | -1 | · | · | · | ·
C[C@@H]1CCCCO[C@H](CN(C)C(=O)Nc2ccc(C(F)(F)F)cc2)[C@H](C)CN([C@H](C)CO)C(=O)c2cc(NS(=O)(=O)c3ccc(Cl)cc3)ccc2O1 | 99* | -61 | 14 | ? | 118* | 27 | 18
COc1ccc(NC(=O)Nc2ccc3c(c2)C(=O)N([C@H](C)CO)C[C@H](C)[C@H](CN(C)Cc2ccc(C(=O)Nc4ccccc4N)cc2)O3)cc1 | · | -79 | 2 | · | · | · | ·
COc1ccc(S(=O)(=O)Nc2ccc3c(c2)CC(=O)N([C@H](C)CO)C[C@@H](C)[C@H](CN(C)C(=O)Nc2cccc4ccccc24)O3)cc1 | 5 | -4 | -5 | · | · | · | ·
COc1ccc2c3c([nH]c2c1)[C@H](CO)N(C(=O)c1cccnc1)CC31CCN(Cc2cccnc2)CC1 | · | -6 | -2 | · | · | · | ·
CN(C)C(=O)C[C@@H]1CC[C@@H]2[C@@H](COc3ccc(NC(=O)C4CCOCC4)cc3C(=O)N2C)O1 | -57 | 19 | 2 | · | · | · | ·
Cn1cnc(S(=O)(=O)N2CC[C@@H]3[C@@H](CO)Nc4ccc(-c5ccc(F)cc5)cc4[C@@H]32)c1 | ? | -69 | -7 | 105* | 75 | -26 | -7
C[C@@H]1CCCCO[C@H](CN(C)Cc2ccc(C(=O)O)cc2)[C@@H](C)CN([C@H](C)CO)C(=O)c2cc(NC(=O)C3CCCCC3)ccc2O1 | 0 | 32 | -9 | · | · | · | ·
C[C@@H]1CCCCO[C@@H](CN(C)CC2CC2)[C@@H](C)CN([C@H](C)CO)C(=O)c2cc(NC(=O)Nc3ccc4c(c3)OCO4)ccc2O1 | 25 | ? | · | · | · | · | ·
CCCC#Cc1ccc([C@H]2[C@@H](CO)N3CCCCN(C(=O)c4ccc5c(c4)OCO5)C[C@H]23)cc1 | 117* | -39 | 5 | 104* | 79 | 51* | 103*
C[C@@H]1CN([C@@H](C)CO)S(=O)(=O)c2ccc(/C=C/c3ccccc3)cc2O[C@H]1CN(C)C(=O)c1ccncc1 | 101* | -33 | 6 | 103* | 66 | 38* | 70*
CCCNC(=O)N1[C@H](CNC(C)=O)[C@@H](c2ccc(-c3ccccc3)cc2)[C@@H]1CO | 110* | -2 | -1 | 29 | -29 | -8 | 14
C[C@@H]1CN([C@H](C)CO)C(=O)c2cc(C#C[C@@H](C)O)cnc2O[C@@H]1CN(C)C(=O)CC1CC1 | -2 | · | 3 | · | · | · | ·
C[C@H](O)C#Cc1ccc2c(c1)O[C@H](CN(C)Cc1cccnc1)[C@H](C)CN([C@@H](C)CO)S2(=O)=O | · | 7 | -5 | · | · | · | ·
C[C@H](CO)N1C[C@H](C)[C@@H](CN(C)CC2CCOCC2)Oc2cc(C#CC3CC3)ccc2S1(=O)=O | 77 | -26 | -2 | · | · | · | ·
CCCNC(=O)[C@@H]1[C@@H](CO)[C@@H]2Cn3c(ccc(-c4ccccc4F)c3=O)[C@H]1N2C(C)=O | -19 | · | -3 | · | · | · | ·
CC(C)NC(=O)N(C)C[C@H]1Oc2cc(-c3ccncc3)ccc2S(=O)(=O)N([C@@H](C)CO)C[C@@H]1C | 110* | -19 | 0 | 85 | 38 | -16 | 13
O=C(Nc1ccccc1F)N1CCCCN2[C@H](C1)[C@H](c1ccc(C3=CCCC3)cc1)[C@@H]2CO | 37 | 7 | 2 | · | · | · | ·
CCCC(=O)Nc1ccc2c(c1)OC[C@@H](C)N(C(=O)c1cnccn1)C[C@@H](C)[C@@H](OC)CN(C)C2=O | -11 | 17 | · | · | · | · | ·
O=C(Nc1cccc(Cl)c1)N[C@@H]1CC[C@H](CCNC(=O)C2CCC2)O[C@H]1CO | · | -19 | 0 | · | · | · | ·
C[C@@H]1CN([C@@H](C)CO)C(=O)CCCn2cc(nn2)CO[C@@H]1CN(C)C(=O)Nc1ccccc1 | ? | 2 | 7 | 38 | 0 | -14 | -1
C[C@H](O)C#Cc1ccc([C@H]2[C@@H](CO)N3CCCCN(S(=O)(=O)c4ccccc4)C[C@H]23)cc1 | 19 | -17 | -5 | · | · | · | ·
